Source: PubChem BioAssay (Tox21)
Inconclusive results are not listed. The source holds several records for some structures; these can differ, active in one and inactive in another. The source made the active and inactive calls. Calls come from the whole dose curve; as a rule, active = well fitted cell-killing curve with a large enough effect in the repeat runs; inconclusive = weak or mixed curves, or effect the other way; inactive = flat fitted curve, though single readings scatter.
% is set by controls: 0 for no effect and ±100 for the full control effect; potency is the fitted concentration of half-maximal effect.

Experiment: qHTS assay to identify small molecule antagonists of the retinoid acid receptor (RAR) signaling pathway - cell viability counter screen (AID 1159551); note: nearly all actives have a fitted effect of over 35% in size
Details: C3RL4 cells viability, ATP luminescence (CellTiter-Glo), 6 h; series mostly up to 92.4 µM; activity change, negative = cytotoxicity: at the top concentration
From the text: U.S. Tox21 Program National Center for Advancing Translational Sciences [NCATS] NIH Chemical Genomics Center [NCGC] U.S. Environmental Protection Agency [EPA] National Institutes of Environmental Health Sciences [NIEHS] National Toxicology Program [NTP] U.S. Food and Drug Administration [FDA] Tox21 Assay Overview: All-trans Retinoic acid (atRA) is the potent natural metabolite of retinol and plays an important role in normal embryonic development and maintenance of cellular phenotype in adult animals. atRA is the activating ligand for the retinoic acid receptors (RARs) which form heterodimers with retinoid X receptors (RXRs) on the retinoic acid response element (RARE). Through activation of the RAR/RXRs nuclear receptors, atRA regulates the transcription of a large number of protein-coding genes and regulatory RNAs. Intracellular levels of atRA are controlled by the retinol signaling pathway (RSP) that regulates the biosynthesis and catabolism of atRA to maintain physiological levels. Chemicals that interfere with the RSP can cause abnormal intracellular levels of atRA and therefore are potential developmental toxicants. To assess compounds for the potential adverse effect on embryonic development through interfering with retinol signaling, a cell-based RARE luciferase reporter gene assay was used. C3RL4 cell line (OARSA/CFSAN/FDA, Laurel, MD) was used to screen Tox21 10K compound library for identifying inhibitors of the RSP. Also cytotoxicity was assessed by determining the viability of cells based on the quantitation of ATP.
Tox21 Assay Protocol Summary: C3RL4 cells were seeded at 1,000/well in 4 uL of assay medium into white solid 1,536-well tissue culture plates (Greiner Bio-One North America Inc. Monroe, NC) using a Multidrop Combi (Thermo Scientific, Waltham, MA) dispenser. After incubation at 37 C and 5% CO2 for an overnight, 23 nL of compounds dissolved in DMSO, positive control or DMSO only were transferred by a Pintool station (Kalypsys, San Diego, CA). One ul of 1 uM (final concentration) of Retinol was added right after the compound addition by using a Flying Reagent Dispenser (FRD) (Aurora Discovery, San Diego, CA). After 6 hr incubation at 37 C and 5% CO2, 5 uL of CellTiter-Glo reagent (Promega Corporation, Madison, WI) was added to each assay plate using an FRD. Luminescence was quantified on a ViewLux plate reader (PerkinElmer, Waltham, MA) after 30 min incubation at room temperature.
With `CC[C@@]1(O)C(=O)OCc2c1cc1n(c2=O)Cc2c-1nc1ccccc1c2/C=N/OC(C)(C)C` the “activity change, negative = cytotoxicity” value was -0.743% [at 42.5 µM] (inactive).
With `Cc1ccc2oc(CN(Cc3ccccc3)C(=O)Nc3c(F)cc(F)cc3F)c(-c3ccc(Cl)cc3)c2c1` the “activity change, negative = cytotoxicity” value was -4.67% (inactive).
In the case of `CCOC(=O)c1nc(C(Cl)(Cl)Cl)n(-c2ccc(Cl)cc2Cl)n1`, the “activity change, negative = cytotoxicity” value is reported as -0.313% (inactive).
With `Oc1cc2ccccc2c2ccccc12` the Potency was 27.3 µM (active).
For `O=c1[nH]cnc2nc[nH]c12`, the “activity change, negative = cytotoxicity” value was 8.05% [at 42.5 µM] (inactive).
For `CCOc1ccc2nc3cc(N)ccc3c(N)c2c1`, the “activity change, negative = cytotoxicity” value was -1.93% [at 42.5 µM] (inactive).
For `Nc1ccc2c3c(cccc13)-c1ccccc1-2`, the “activity change, negative = cytotoxicity” value was -0.249% (inactive).
For `Clc1ccccc1C(c1ccccc1)(c1ccccc1)n1ccnc1`, the Potency was 68.6 µM (active) and inactive.
With `CC1=NC(C)OC1C` (stereo not given) the “activity change, negative = cytotoxicity” value was -2.09% (inactive).
For `CCCCCOC(=O)CCCC`, the “activity change, negative = cytotoxicity” value was 2.55% (inactive).
With `C=CC(=O)OCC(CO)(COCC(COC(=O)C=C)(COC(=O)C=C)COC(=O)C=C)COC(=O)C=C` the Potency was 53.8 µM (active).
For `CN(C)CCCOC1(Cc2ccccc2)CCCCCC1`, the “activity change, negative = cytotoxicity” value was 1.75% [at 42.5 µM] (inactive).
For `CCc1cc(Cc2cc(CC)c(N)c(CC)c2)cc(CC)c1N`, the “activity change, negative = cytotoxicity” value was -5.34% (inactive).
For `Clc1ccc2nsnc2c1NC1=NCCN1`, the “activity change, negative = cytotoxicity” value was -1.53% [at 42.5 µM] (inactive).
In the case of `NNc1nc(-c2ccc([N+](=O)[O-])cc2)cs1`, the Potency is reported as 43.3 µM (active).
In the case of `COC(=O)C1=C(C)NC(C)=C(C(=O)OCCc2ccc(N3CCN(C(c4ccccc4)c4ccccc4)CC3)cc2)C1c1cccc([N+](=O)[O-])c1` (stereo not given), the “activity change, negative = cytotoxicity” value is reported as 3.02% [at 42.5 µM] (inactive).
With `CC(C)(C)C(=O)OCOC(=O)C1N2C(=O)CC2S(=O)(=O)C1(C)C` (stereo not given) the “activity change, negative = cytotoxicity” value was 1.1% [at 42.5 µM] (inactive).
With `CO[Si](CCCNc1ccccc1)(OC)OC` the “activity change, negative = cytotoxicity” value was 2.26% (inactive).
For `COc1cc(/C=C/C(=O)O[C@H]2CC[C@]34C[C@]35CC[C@]3(C)[C@@H]([C@H](C)CCC=C(C)C)CC[C@@]3(C)[C@@H]5CC[C@H]4C2(C)C)ccc1O`, the “activity change, negative = cytotoxicity” value was -1.2% [at 42.5 µM] (inactive).
In the case of `Nc1c(Cl)cc(Cl)cc1Cl`, the “activity change, negative = cytotoxicity” value is reported as -6.28% (inactive).
With `NC(=NCCCCCCN=C(N)/N=C(\N)Nc1ccc(Cl)cc1)/N=C(\N)Nc1ccc(Cl)cc1` the “activity change, negative = cytotoxicity” value was -0.0964% [at 42.5 µM] (inactive).
For `CCCCCCCCCCCCCC[P+](CCCC)(CCCC)CCCC` (tested in a mixture with another compound), the Potency was 27.5 µM (active).
With `O=C1CCCc2c1cc1ccc3cccc4ccc2c1c34` the “activity change, negative = cytotoxicity” value was -1.63% (inactive).
With `CC[C@H]1O[C@]2(CC[C@@H]1C)C[C@@H]1C[C@@H](C/C=C(\C)C[C@@H](C)/C=C/C=C3\CO[C@@H]4[C@H](O)C(C)=C[C@@H](C(=O)O1)[C@]34O)O2` the Potency was 68 µM (active).
In the case of `CCCCCCCCS(=O)C(C)Cc1ccc2c(c1)OCO2` (stereo not given), the “activity change, negative = cytotoxicity” value is reported as -4.6% (inactive).
With `O=C(NOCC1CC1)c1ccc(F)c(F)c1Nc1ccc(I)cc1Cl` the “activity change, negative = cytotoxicity” value was -7.48% [at 42.5 µM] (inactive).
With `CC[C@H](c1ccc(O)cc1)[C@@H](CC)c1ccc(O)cc1` the “activity change, negative = cytotoxicity” value was -0.504% [at 42.5 µM] (inactive).
With `O=[N+]([O-])c1cc([N+](=O)[O-])c2ccc(S(=O)(=O)O)cc2c1O` the “activity change, negative = cytotoxicity” value was 0.185% (inactive).
With `O=C(O)c1c(Cl)cccc1Cl` the “activity change, negative = cytotoxicity” value was -0.482% (inactive).
With `CC(C)(C)C(=O)OCOC(=O)[C@@H]1N2C(=O)[C@@H](NC(=O)[C@H](N)c3ccccc3)[C@H]2SC1(C)C` the “activity change, negative = cytotoxicity” value was 3.94% [at 42.5 µM] (inactive).
With `Cc1cc(O)c(C(C)(C)C)cc1Sc1cc(C(C)(C)C)c(O)cc1C` the Potency was 61 µM (active).
For `CCCCCCCC[N+](CCCCCCCC)(CCCCCCCC)CCCCCCCC`, the Potency was 27.3 µM (active).
With `C1CCCC1` the “activity change, negative = cytotoxicity” value was 0.681% (inactive).
With `OCCN(CCO)c1nc(N2CCCCC2)c2nc(N(CCO)CCO)nc(N3CCCCC3)c2n1` the “activity change, negative = cytotoxicity” value was -1.26% [at 42.5 µM] (inactive).
With `c1cc(C(c2ccc(OCC3CO3)cc2)c2ccc(OCC3CO3)cc2)ccc1OCC1CO1` (stereo not given) the “activity change, negative = cytotoxicity” value was 8.57% (inactive).
For `O=C1C=CC(=O)N1`, the Potency was 31.4 µM (active).
For `CCCCN(CCCC)c1ccc(C(=O)c2ccccc2C(=O)O)c(O)c1`, the “activity change, negative = cytotoxicity” value was -3% (inactive).
For `O=c1[nH]sc2cc(Cl)ccc12`, the “activity change, negative = cytotoxicity” value was -3.37% [at 42.5 µM] (inactive).
With `Cc1[nH]nc2c1N=C(c1ccccc1Cl)c1cc([N+](=O)[O-])ccc1N2` the Potency was 43.3 µM (active).
For `Cc1cccc(N(C)C(=S)Oc2ccc3c(c2)C2CCC3C2)c1` (stereo not given), the “activity change, negative = cytotoxicity” value was -1.83% [at 42.5 µM] (inactive).
